Measured values published in ChEMBL document CHEMBL3988442, “University of Dundee, Small-Polar-MMV Screening Library” (2021).

Key:
[1] = molecular target: T1, Aspartate--tRNA(Asp/Asn) ligase (Mycobacterium tuberculosis (strain ATCC 25618 / H37Rv)) (UniProt P9WFW3); experiment: Assay for Asp RNA synthetase-1 from Mycobacterium tuberculosis; type: functional; parameters: scale not given: direction of the effect not stated beside the values; settings: 30 µM; also: in the data most compounds retested in dose-response had high values
T1 sequence (whole entry): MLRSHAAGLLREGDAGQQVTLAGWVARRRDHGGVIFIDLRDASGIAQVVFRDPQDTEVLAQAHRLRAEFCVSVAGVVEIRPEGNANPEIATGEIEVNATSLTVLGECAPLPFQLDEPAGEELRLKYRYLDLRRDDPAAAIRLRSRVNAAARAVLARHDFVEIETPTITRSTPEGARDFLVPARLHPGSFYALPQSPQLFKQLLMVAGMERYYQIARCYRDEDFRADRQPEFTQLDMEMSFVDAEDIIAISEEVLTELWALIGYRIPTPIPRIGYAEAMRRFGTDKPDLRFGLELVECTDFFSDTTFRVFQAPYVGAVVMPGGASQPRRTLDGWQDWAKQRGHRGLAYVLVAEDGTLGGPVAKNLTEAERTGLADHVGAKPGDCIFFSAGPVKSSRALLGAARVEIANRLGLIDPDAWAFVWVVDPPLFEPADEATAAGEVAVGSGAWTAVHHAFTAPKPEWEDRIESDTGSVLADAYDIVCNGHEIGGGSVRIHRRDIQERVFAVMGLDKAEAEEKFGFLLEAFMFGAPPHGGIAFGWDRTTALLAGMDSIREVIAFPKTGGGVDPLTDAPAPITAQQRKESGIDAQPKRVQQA

[2] = molecular target: Shiga toxin 2 (Escherichia coli O157:H7) (UniProt P09385+P09386); experiment: E. coli 0.157:H7 Shiga Toxin SOP - stx2 screening assay; type: functional; parameters: scale not given: direction of the effect not stated beside the values; settings: 30 µM

Structure (SMILES)	Percent Effect [1] [%]	Percent Effect [2] [%]
CO[C@H]1CCN(Cc2cnn(C)c2)[C@@H]2CN(Cc3cccnc3)C[C@H]12	3.14	-40.9
CN(C)C[C@H]1OC[C@@H]2CCN(S(=O)(=O)c3ccccc3)C[C@@H]21	4.96	-1.44
CC(C)CN1CCC(C(=O)Nc2cc(C(F)(F)F)c[nH]c2=O)CC1	-2.61	-33.9
O=C(N1CCCC1)N1CCc2ncnc(C3CCOC3)c2CC1 (configuration not stated)	-0.956	-10.8
CNC(=O)CN1CCC(NC(=O)N(C)Cc2cc(C)on2)CC1	-6.28	19
CC(C)CN1C[C@@H]2CN(C(=O)[C@H]3CCCO3)C[C@@H]2C1=O	1.02	-18.1
Cc1cc(C)cc(OCCC(=O)N2CCOCC2c2ncon2)c1 (configuration not stated)	5.48	33.2
O=C(O)[C@]12CCCN(Cc3ccccc3)C[C@H]1CN(c1ncccn1)C2	6.32	-14.8
Cn1cnnc1C1CCCN(C(=O)c2cnc3ccccc3n2)C1 (configuration not stated)	-1.76	36.5
Cc1nccn1C1CCCN(C(=O)C2=NN(C)C(=O)CC2)C1 (configuration not stated)	-1.52	19
Cc1cc(C[C@@H]2COC[C@@H]2NC(=O)CN2CCCN(C)CC2)on1	-1.58	-5.15
O=C([C@@H]1C[C@@H]2CCN(CCc3ccccc3)C[C@H]2O1)N1CCCC1	-0.868	-14.6
CCc1nc(CCNC(=O)C2CCOC2)sc1C (configuration not stated)	-2.83	30.6
Cn1cc(C(=O)NC2CCN(C(=O)NCC3CCSCC3)CC2)cn1	3.16	-2.79
CC(C)C(NC(=O)NCCNc1ccccn1)c1cccs1 (configuration not stated)	7.74	3.04
O=S(=O)(c1ccccc1)N1CCC2(CCCN2CC2CCCC2)C1 (configuration not stated)	-2.77	9.27
Cn1cc(C[C@H]2[C@H](O)CCN2CC2CC2)cn1	-0.168	2.72
CC(C)c1n[nH]c(C(=O)Nc2ccncc2)c1Br	-4.8	4.1
CC(=O)N1CCN(CC2CCOc3ccccc3C2)CC1 (configuration not stated)	1.75	-26.3
CCOC(=O)CNC(=O)c1cccnc1Oc1ccc(Cl)cc1	-1.89	6.74
CCn1cnnc1C1CCN(C(=O)COCCc2ccccc2)CC1	-3.95	-20.2
O=C1CC(c2ccc(F)c(F)c2)c2snc(C(=O)O)c2N1 (configuration not stated)	3.57	-5.34
COc1ccc(Cl)cc1C(=O)N1CCCC(n2nc(C)nc2C)C1 (configuration not stated)	-5.94	7.05
CN(C)CC(=O)N1CCC2(CCN(Cc3ccccn3)C2=O)C1 (configuration not stated)	-3.07	9.53
COc1ccc(CC(=O)N2CCCC2Cn2cccn2)cc1F (configuration not stated)	-0.871	15.1
CC(NC(=O)NCCCN(C)S(C)(=O)=O)c1ccncc1 (configuration not stated)	-2.98	-9.54

Structure (SMILES)	Percent Effect [1] [%]	Percent Effect [2] [%]
CCn1ncc2c1C(COCC1CC1)CN(S(=O)(=O)N(C)C)C2 (configuration not stated)	-1.37	-9.58
Cc1noc2nc(C3CCN(CC4=CCCOC4)CC3)cc(C(F)F)c12	12.2	-23.1
CC(Cn1ccnc1)NC(=O)C1(c2ccc(F)cc2)CC1 (configuration not stated)	-1.46	2.06
CCS(=O)(=O)N1C[C@H]2CN(Cc3cccnc3)C(=O)[C@H]2C1	3.48	-32.6
CCc1nc2n(n1)CC(NCC(=O)Nc1ccc(Cl)cn1)CC2 (configuration not stated)	0.314	2.33
COc1ccc(-c2cc(C3CCCCCN3S(=O)(=O)N(C)C)on2)cc1 (configuration not stated)	-5.4	-17.1
CCn1ccnc1CN1CCN(CC(O)Cn2cccn2)CC1 (configuration not stated)	-1.83	-31.5
CC(C)N1CCC(N2CCN(C3CCC3)CC2CCO)CC1 (configuration not stated)	-3.4	-0.0599
Cc1nn(C)c(Cl)c1C1CCCN1C(=O)c1cc(Cl)c[nH]1 (configuration not stated)	1.85	16.5
Cc1nc(C(=O)N2CCCC(n3cncn3)C2)cs1 (configuration not stated)	-3.48	1.3
Cc1ccc(F)c(OC2(C(=O)O)CCN(C(=O)N3CCCC3)CC2)c1	-1.17	-2.51
N#Cc1cccc(S(=O)(=O)NC(=O)COc2ccc3c(c2)CCC3)c1	-0.478	8.82
CC(Nc1cccc(CN2CCOC2=O)c1)C(=O)Nc1ccccc1F (configuration not stated)	1.17	-24.4
COc1cccn(CC(=O)N(C)Cc2ccoc2)c1=O	-1.64	5.29
Cc1cnn(CCCNC(=O)N2CCCCC(N3CCCC3)C2)c1 (configuration not stated)	1.48	22.3
COC1CCCN(Cc2nc(Cc3ccccc3F)no2)C1 (configuration not stated)	-7.18	6.38
C[C@@H]1CN(C(=O)c2cccs2)C[C@]12CCN(CCN(C)C)C2=O	-0.228	-8.44
CN(C)CC1CN(Cc2coc(-c3ccccc3Cl)n2)CCO1 (configuration not stated)	-5.66	-26.4
COCC(C)N(C)C(=O)c1nc(S(C)(=O)=O)n2ccccc12 (configuration not stated)	-0.433	-13.2
CS(=O)(=O)NCCCNC(=O)c1cccnc1O	5.28	-16.3
COCc1cccc(NC(C)C(=O)N(C)Cc2cccc(F)c2)c1 (configuration not stated)	-0.296	-8.46
CC(C)OCc1ncn2c1CN(Cc1ccc(F)cc1)CCC2	-1.67	3.71
CCn1nnc2c1C(COC)CN(Cc1cccs1)C2 (configuration not stated)	-3.5	5.25
CC(O)CC(C)(C)CNC(=O)NCc1cccc(-n2ccnc2)c1 (configuration not stated)	1.43	-7.32
Cn1cc(C(=O)N2CCCC(n3cccn3)C2)c2ccccc21 (configuration not stated)	-0.132	-6.71
COc1ccccc1OCCN1CCC(N2CCNC2=O)CC1	-1.95	21

Structure (SMILES)	Percent Effect [1] [%]	Percent Effect [2] [%]
CN(C)CCNC(=O)c1ccc(OC2CCN(S(C)(=O)=O)CC2)c(Cl)c1	1.85	-25.9
CN(C)[C@@H]1CN(Cc2ccoc2)C[C@@H]2CCCO[C@@H]21	-2.7	2.87
CCN1C[C@H]2CCN(C(C)=O)CC[C@H]2S1(=O)=O	-0.319	-50.9
COc1ccc(NC(=O)CNc2ccc(Br)cc2F)cc1	1.68	-79.8
CCOc1ccc(Cl)cc1C1CCCN1 (configuration not stated)	3.74	5.67
CCCc1n[nH]cc1C(=O)N1CCC(c2nccn2CCOC)CC1	-6.36	10
CS(=O)(=O)c1ccc(CNCC2CCN(CCO)CC2)cc1	9.49	-31.9
CN(CC(=O)N1CCN(c2ccccc2F)CC1)c1cnccn1	0.903	8.69
CC(C)(C)NC(=O)CNC(=O)CCc1ccccc1Br	0.279	-3.39
Cc1nc(N2CCCC2)nc2c1CN(C(C)C)CC2	1.86	-13.3
Cc1nccc(-c2cccc(NCC(=O)N3CCNC3=O)c2)n1	2.42	8.66
O=C(COc1coc(CN2CCOCC2)cc1=O)c1ccc(Cl)cc1	4.37	-57.8
COc1ccc(CCNC(=O)NC2CCCC2)cc1OC	2.58	-10.6
CNC(=O)C1(c2cnccn2)CCCN1C(=O)c1ccccc1OC (configuration not stated)	-4.66	-21.4
Cc1ncccc1OC1(C(=O)NCCNc2ccccc2)CCNCC1	-0.792	6.67
Cc1ccc(CN2CCC3(CC2)OC(C(=O)N(C)C)c2ccccc23)o1 (configuration not stated)	3.43	-27.1
O=C(C1CCN(c2snc3ccccc23)CC1)N1CCCCCC1	3.13	-32.4
COc1cccc(-n2nnc(C(=O)N3CCCC3)c2C)c1	-2.63	5.03
O=C(CCNC(=O)C1CCCC1)NCc1ccccc1Cn1cncn1	2.64	29.7
CC(C)CNC(=O)CN1C=Nc2ccccc2S1(=O)=O	5.2	32.2
CNc1nc2c(s1)C(=O)CN(C(=O)NCc1ccccc1)C2	1.63	-6.79
Cc1ccc(CN2CCCC3(CCN(S(C)(=O)=O)C3)C2)o1 (configuration not stated)	5.01	3.27
O=C(CCCOCc1ccccc1)N1CCCC1c1ccccn1 (configuration not stated)	-1.14	-0.85
O=C(NC[C@]12COC[C@H]1CN(Cc1nccs1)C2)c1ccccc1	-2.56	-14.5
O=C(c1ccsc1)N1CCc2c(CNc3ncccn3)n[nH]c2C1	-0.641	-33.5
CC1CN=C(N2CCN(C(=O)Nc3nc(-c4ccccc4)ns3)CC2)S1 (configuration not stated)	3.62	-38.1

Structure (SMILES)	Percent Effect [1] [%]	Percent Effect [2] [%]
O=C(CCc1ccccc1F)NS(=O)(=O)c1ccc2c(c1)OCCCO2	2.29	-13.9
O=C(CCCOc1ccccc1Cl)N1CCCC(n2cncn2)C1 (configuration not stated)	-3.9	19.3
CCN1C(=O)CCCC12CCCN(C(=O)c1conc1C)C2 (configuration not stated)	-4.46	1.9
Cc1nnc(N2CC[C@H]3C[C@H](C(=O)N4CCOCC4)O[C@H]3C2)s1	3.25	-4.69
CCn1nnc2c1C(COC)CN(C(=O)Cc1cccs1)C2 (configuration not stated)	-8.15	-30.3
Cc1ccc(CN2CCc3ncnc(C4CCOC4)c3CC2)s1 (configuration not stated)	1.05	-15.3
c1coc(-c2noc(CN3CC(n4cccn4)C3)n2)c1	-3.52	24.7
O=C(Cn1cc(I)cn1)N1CCCC1	-4.62	-0.574
Cc1nn(C)c(Cl)c1C1CCCN1CC(=O)NCc1ccccn1 (configuration not stated)	-2.78	-10.8
O=C(c1ccco1)N1CCC2(CCOC2)C1 (configuration not stated)	2.53	-46.7
Cc1nnc(C(C)N2CCN(Cc3ccc4c(c3)OCO4)CC2)o1 (configuration not stated)	-0.657	17.8
CCc1csc(C2CCCN(C(=O)c3ccc(OC)nn3)C2)n1 (configuration not stated)	-3.92	14.7
CCS(=O)(=O)N1CCC(c2cc3n(n2)[C@@H](C(F)(F)F)C[C@@H](C)N3)CC1	5.23	13
CN(C)c1ccc(CC(=O)N[C@@H]2CCNC[C@H]2O)cc1	3.77	1.28
CC(C)c1ccc(OCCC(=O)N2CCC(CC(N)=O)CC2)cc1	-0.478	29.9
Cn1nc2c(cc1=O)CN(Cc1nnc(-c3ccc(F)cc3)o1)CC2	19.5	-108
Cc1ccc(C(=O)NCCS(C)(=O)=O)c(=O)[nH]1	-3.5	-4.7
Cc1cc(C)n(C2CCCN(C(=O)Cc3csc(C)n3)C2)n1 (configuration not stated)	-6.85	5.9
Cc1cnn(CC2CCCN2C(=O)c2cc3ccccc3[nH]c2=O)c1 (configuration not stated)	-1.15	22.9
CO[C@H]1CCN(c2ccc(C)nn2)[C@H]1Cc1cnn(C)c1	1.39	3.96
Cc1nc(C)n(CC2CN(CCOc3ccccc3F)CCO2)n1 (configuration not stated)	-0.955	9.47
CC(C)CN1CCN(C(=O)Nc2cc(C(F)(F)F)c[nH]c2=O)CC1	-1.79	5.35
Cn1nnc2cc(C(=O)N3CCCC3Cc3ccccc3)ccc21 (configuration not stated)	2.04	-54.6
